Laboratory results reported in the supplement of paper PMC12669032.
A number with no mark means an inactive call.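 Rule for the calls: active = AUC reduced over 20% with Padj below 0.05 in at least 2 of 3 replicates; inactive = otherwise.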

What was measured:
Assay in all cases: growth AUC relative to DMSO control (median of replicates) (fraction); higher = more growth (less inhibition), active = hit call of the paper
Conditions in all cases: 20 µM; 24 h
[1] = system: Akkermansia muciniphila
Procedure, shortened: (§1)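 In round-bottom 96-well plates sealed with pierced gas-permeable seals, gut bacterial monocultures in mGAM were grown anaerobically at 37 °C from OD600 0.05 with 20 µM compound (1% DMSO). OD600 readings were taken hourly for 24 h, and the minimum OD was set to 0. Area under the growth curve was then normalised to the plate median of solvent-only wells, or to row and column medians on the industrial chemical plate. The value given is the median of three biological replicates grown on separate days.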

[2] = system: Bacteroides caccae
Procedure, shortened: as §1

[3] = system: Bacteroides clarus
Procedure, shortened: as §1

[4] = system: Bacteroides dorei
Procedure, shortened: as §1

[5] = system: Bacteroides stercoris
Procedure, shortened: as §1

[6] = system: Bacteroides thetaiotaomicron
Procedure, shortened: as §1

[7] = system: Bacteroides uniformis
Procedure, shortened: as §1

[8] = system: Bifidobacterium longum subsp. longum
Procedure, shortened: as §1

[9] = system: Clostridium difficile
Procedure, shortened: as §1

[10] = system: Collinsella aerofaciens
Procedure, shortened: as §1

[11] = system: Coprococcus comes
Procedure, shortened: as §1

[12] = system: Escherichia coli ED1a
Procedure, shortened: as §1

[13] = system: Escherichia coli IAI1
Procedure, shortened: as §1

[14] = system: Eubacterium rectale
Procedure, shortened: as §1

[15] = system: Fusobacterium nucleatum subsp. animalis
Procedure, shortened: as §1

[16] = system: Lactobacillus gasseri
Procedure, shortened: as §1

[17] = system: Lactobacillus paracasei
Procedure, shortened: as §1

[18] = system: Odoribacter splanchnicus
Procedure, shortened: as §1

[19] = system: Parabacteroides distasonis
Procedure, shortened: as §1

[20] = system: Parabacteroides merdae
Procedure, shortened: as §1

Structure (SMILES) | growth AUC [1] | growth AUC [2] | growth AUC [3] | growth AUC [4] | growth AUC [5] | growth AUC [6] | growth AUC [7] | growth AUC [8] | growth AUC [9] | growth AUC [10] | growth AUC [11] | growth AUC [12] | growth AUC [13] | growth AUC [14] | growth AUC [15] | growth AUC [16] | growth AUC [17] | growth AUC [18] | growth AUC [19] | growth AUC [20]
O=C(O)CNCP(=O)(O)O | 1.07 | 1.06 | 0.999 | 0.981 | 1.08 | 1.02 | 0.977 | 1.05 | 1.06 | 0.997 | 1 | 1 | 1 | 1.01 | 1.08 | 1.04 | 0.949 | 1.08 | 1.01 | 1.04
O=C(O)c1c(Cl)ccc2cc(Cl)cnc12 | 0.898 | 1 | 0.983 | 0.992 | 0.987 | 1.02 | 1 | 0.961 | 0.959 | 0.947 | 1 | 1 | 0.969 | 0.942 | 1.02 | 1.07 | 0.934 | 0.988 | 0.986 | 0.987
CCOc1nc(NC)nc(NC(=O)NS(=O)(=O)c2ccccc2C(=O)OC)n1 | 0.947 | 1.01 | 1.01 | 1.02 | 0.97 | 0.988 | 0.998 | 0.967 | 0.979 | 0.992 | 0.996 | 1.02 | 1.02 | 0.974 | 1.04 | 1.23 | 1.04 | 1.04 | 1.05 | 1.03
CN(C)C(=S)SSC(=S)N(C)C | 0.83 | 0.968 | 0.967 | 0.961 | 0.87 | 0.75 (active) | 0.909 | 0.974 | 0.945 | 0.957 | 0.833 | 0.973 | 0.973 | 0.83 | 1.09 | 0.875 | 1.02 | 0.0343 (active) | 0.928 | 0.852
CCNc1nc(NCC)nc(SC)n1 | 1.14 | 0.946 | 1.02 | 0.994 | 1.26 | 0.955 | 1 | 1.08 | 0.981 | 0.996 | 0.99 | 1.02 | 0.99 | 1.02 | 1.06 | 1.13 | 1.08 | 0.88 | 1.01 | 1.04
CC(C)(O)C(Cl)(Cl)Cl.CC(C)(O)C(Cl)(Cl)Cl.O | 1.08 | 1.01 | 1 | 0.973 | 1.12 | 1.05 | 1.02 | 0.917 | 1.03 | 0.999 | 1.04 | 1.01 | 1.02 | 0.942 | 1.1 | 1.06 | 1.02 | 0.967 | 1.05 | 0.987
COC(=O)Nc1nc2ccccc2[nH]1 | 0.927 | 1.01 | 0.991 | 1.01 | 0.957 | 1.04 | 0.988 | 1.01 | 1.06 | 1.03 | 1.05 | 1.04 | 1.01 | 0.854 | 1.03 | 1.14 | 0.862 | 0.997 | 1.03 | 0.981
CCC(C)(c1ccc(O)cc1)c1ccc(O)cc1 | 0.984 | 0.989 | 0.925 | 0.967 | 0.927 | 0.973 | 0.991 | 1.02 | 0.997 | 1 | 1.01 | 1 | 1.01 | 0.882 | 1.04 | 1 | 0.989 | 0.872 | 0.743 | 0.968
CCCSC(=O)N(CCC)CCC | 0.868 | 0.991 | 0.957 | 1.02 | 0.946 | 1.01 | 1.02 | 1.04 | 1.01 | 0.967 | 0.994 | 0.974 | 0.985 | 1.01 | 1 | 1.01 | 0.954 | 1.01 | 0.995 | 0.991
CN=C=S | 0.945 | 1.01 | 0.977 | 0.988 | 1.07 | 1 | 1 | 1.05 | 1.01 | 1.02 | 1 | 1 | 1.01 | 0.972 | 0.977 | 0.962 | 1.04 | 1.06 | 1.08 | 1
CNC(=O)Oc1ccccc1OC(CCl)OC (stereo not given) | 1.17 | 0.941 | 1.06 | 0.955 | 1.23 | 1.02 | 0.982 | 1.02 | 1.03 | 1.07 | 1.01 | 1.02 | 1.02 | 1.16 | 1.19 | 1.04 | 1.04 | 1.05 | 0.988 | 1.06
C=CCN=C=S | 0.98 | 0.968 | 0.993 | 1.01 | 0.977 | 1.02 | 1.02 | 0.999 | 1.01 | 1.02 | 1 | 1.01 | 0.979 | 0.974 | 1.06 | 1.05 | 0.991 | 1 | 0.996 | 1.03
Clc1cc(Cl)nc(-c2ccccc2)n1 | 1.12 | 0.877 | 0.99 | 0.995 | 1 | 0.971 | 0.956 | 1.09 | 0.956 | 0.927 | 1.02 | 1.01 | 0.997 | 1.06 | 1.08 | 0.883 | 1 | 1.02 | 0.991 | 0.965
c1ccc2c(c1)ccc1c3ccccc3sc21 | 1.03 | 0.999 | 0.987 | 0.969 | 1 | 0.998 | 0.972 | 1.25 | 1.02 | 0.99 | 0.965 | 0.988 | 1 | 0.942 | 1.01 | 0.974 | 1.03 | 0.984 | 1.1 | 1
C[C@@H](Oc1ccc(Cl)cc1Cl)C(=O)O | 1.14 | 0.98 | 1 | 0.925 | 1.26 | 1 | 0.965 | 0.982 | 0.949 | 0.977 | 0.967 | 1.02 | 1.02 | 1.17 | 1.07 | 0.906 | 0.949 | 0.98 | 0.964 | 1.01
CC(C)(C)C(O)C(Cc1ccc(Cl)cc1Cl)n1cncn1 (mixture of isomers) | 1.11 | 0.923 | 0.969 | 0.889 | 0.868 | 0.921 | 0.932 | 1.04 | 1.01 | 0.936 | 0.982 | 0.981 | 0.979 | 0.845 | 0.963 | 0.947 | 1.01 | 0.989 | 0.871 | 0.889
